{"source": "PubChem BioAssay (NCATS)", "note": "Records with an inconclusive call do not appear. A call without a number means that no potency is given here. Activity calls are given as the source filed them. Calls come from the whole dose curve; as a rule, active = well fitted cell-killing curve with a large enough effect; inconclusive = small, poorly fitted or top-dose-only effect, or effect the other way; inactive = flat fitted curve, though single readings scatter.", "data": [{"test": "Cell Viability - HUV-EC-C (AID 542); note: nearly all actives have a fitted effect of over 35% in size", "details": "HUV-EC-C endothelial cell viability, qHTS; series mostly up to 92.2 µM", "text": "NIH Chemical Genomics Center [NCGC]\nNIH Molecular Libraries Screening Centers Network [MLSCN]\nNational Institutes of Environmental Health Sciences [NIEHS]\nNational Toxicology Program [NTP]\nWe have developed a 1536-well cell-based assay for quantitative high throughput screening (qHTS) against a number of cell lines to determine in vitro cytotoxicity of small molecules. This particular assay uses the HUV-EC-C cell line which is derived from normal human vascular endothelial cells.\nNCGC Assay Protocol Summary:\nThe CellTiter-Glo luminescent cell viability assay (Promega) is a homogeneous method to measure the number of viable cells in culture. The end point readout of this assay is based on quantitation of intracellular ATP, an indicator of metabolic activity, using the luciferase reaction. Luciferase catalyzes the oxidation of beetle Luciferin to oxyluciferin and light in the presence of ATP. The luminescent signal is proportional to amount of ATP present.\nUsing the CellTiter-Glo luminescent cell viability assay, the amount of cellular ATP was measured in the HUV-EC-C cell line with complete culture medium following compound treatment for 40 hours. The assay was performed in opaque white Kalypsys 1536-well plates. In the screen, tamoxifen and doxorubicin were used as positive controls. Library compounds were measured for their ability to cause acute toxicity in the cell line, as reflected by a decrease in intracellular ATP levels, in a concentration-dependent manner. […] AC50 values were determined from concentration-response data modeled with the standard Hill equation.\nqHTS protocol for CellTiter Glo HUV-EC-C cellular assay\n[Step] [Parameter] [Value] [Description]\n1. Reagent; 5 uL; 1000 HUV-EC-C cells/well\n2. Time; 5 hr; 37 °C incubation\n4. Controls; 23 nL; Tamoxifen 0.34 uM to 100 uM & Doxorubicin 0.02 nM to 100 uM\n5. Time; 40 hr; 37 °C incubation\n6. Reagent; 5 uL; CellTiter Glo reagent\n7. Time; 20 min; Room Temperature\n8. Detection; Luminescence; Viewlux plate reader\nKeywords: cell viability, cytotoxicity, HUV-EC-C cell line, luminescence, NTPHTS, NTPHTS_NCGC, NIEHS, EPA, DSSTox, MLSMR, MLSCN, NIH Roadmap, qHTS, NCGC", "values": [{"molecule": "Cc1cc(-c2ccc(N)c(C)c2)ccc1N", "Potency": "inactive"}, {"molecule": "CCCCCCCCCCCOC(=O)c1ccccc1C(=O)OCCCCCCCCCCC", "Potency": "inactive"}, {"molecule": "CCC/C=N/O", "Potency": "inactive"}, {"molecule": "CC(C)(COCC1CO1)COCC1CO1", "note": "(stereo not given)", "Potency": "inactive"}, {"molecule": "ClC=CCl", "Potency": "inactive"}, {"molecule": "C=COC(C)=O", "Potency": "inactive"}, {"molecule": "CN(C)c1ccc(N(C)C)cc1", "Potency": "inactive"}, {"molecule": "Nc1c(Br)cc([N+](=O)[O-])cc1[N+](=O)[O-]", "Potency": "inactive"}, {"molecule": "CN(C)c1ccccc1", "Potency": "inactive"}, {"molecule": "Cc1cccc(C)c1N", "Potency": "inactive"}, {"molecule": "[C-]1=CC=CC1.[C-]1=CC=CC1.[Cl-].[Cl-].[Ti+4]", "Potency": "inactive"}, {"molecule": "CC(C)(C)OOC(=O)c1ccccc1", "Potency": "inactive"}, {"molecule": "CC(=O)CCC(C)=O", "Potency": "inactive"}, {"molecule": "N#CCCCCC#N", "Potency": "inactive"}, {"molecule": "CCCCOCC1CO1", "note": "(stereo not given)", "Potency": "inactive"}, {"molecule": "C=CC(=O)OCCN(C)C", "Potency": "inactive"}, {"molecule": "Cl/C=C\\Cl", "Potency": "inactive"}, {"molecule": "O=Cc1ccc2c(c1)OCO2", "Potency": "inactive"}, {"molecule": "Clc1cccc(Cl)c1", "Potency": "inactive"}, {"molecule": "Clc1ccccc1", "Potency": "inactive"}, {"molecule": "Clc1cccc(Cl)c1Cl", "Potency": "inactive"}, {"molecule": "O=C(Cc1ccccc1)OCc1ccccc1", "Potency": "inactive"}, {"molecule": "CCOC(=O)CC(SP(=O)(OC)OC)C(=O)OCC", "note": "(stereo not given)", "Potency": "inactive"}, {"molecule": "CC(C)(Cl)[N+](=O)[O-]", "Potency": "inactive"}, {"molecule": "Cc1cc(N=Nc2ccccc2C)ccc1N", "Potency": "inactive"}, {"molecule": "O=C(Cl)c1ccccc1F", "Potency": "inactive"}, {"molecule": "CC(Cl)CCl", "note": "(stereo not given)", "Potency": "inactive"}, {"molecule": "Oc1ccc(Cl)c(Cl)c1", "Potency": "inactive"}, {"molecule": "O=[N+]([O-])c1cccc(O)c1", "Potency": "inactive"}, {"molecule": "O=C(O)C(Cl)(Cl)Br", "Potency": "inactive"}, {"molecule": "COc1ccc(C=O)cc1", "Potency": "inactive"}, {"molecule": "CC(C)(Cl)Cl", "Potency": "inactive"}, {"molecule": "CC(=O)[O-].CC(=O)[O-].CC(=O)[O-].[Cr+3]", "Potency": "inactive"}, {"molecule": "CC[N+](=O)[O-]", "Potency": "inactive"}, {"molecule": "Cc1ccccc1[N+](=O)[O-]", "Potency": "inactive"}, {"molecule": "Cc1ccc(N)cc1C", "Potency": "inactive"}, {"molecule": "ClCc1ccccn1", "Potency": "inactive"}, {"molecule": "Brc1cccc(-c2ccccc2)c1", "Potency": "inactive"}, {"molecule": "BrCCc1ccccc1", "Potency": "inactive"}, {"molecule": "C=CC(=O)OCC(C)C", "Potency": "inactive"}]}]}
